The text below walks through data of the supplement of paper PMC13380429.

Structures can show the parent of a compound that is named as a salt.

This experiment has as its system Vero E6 infected with SARS-CoV-2. Briefly: SARS-CoV-2 infection rate relative to infected DMSO; higher = more infection, active = 60 or less. The settings on record: 24 h.
On to `CC[C@@H](C)CNCC(=O)N1CCc2sccc2[C@@H]1COc1cccc(C)c1` (10 µM), for which the SARS-CoV-2 infection rate was 58.5% (active).
With `OCc1ccccc1O[C@@H]1O[C@H](CO)[C@@H](O)[C@H](O)[C@H]1O` [salicin] (10 µM), the SARS-CoV-2 infection rate is 99% (inactive).
`CCN(CC)S(=O)(=O)c1ccc(C(=O)O)cc1` [etebenecid] (10 µM): the SARS-CoV-2 infection rate was 105% (inactive).
In the case of `CC[n+]1c(-c2ccccc2)c2cc(N)ccc2c2ccc(N)cc21` [homidium] (10 µM) it was 99.5% (inactive); in that of `C=C1/C(=C\C=C2/CCC[C@]3(C)[C@@H]([C@H](C)CC[C@@H](O)C(C)C)CC[C@@H]23)C[C@@H](O)C[C@@H]1O` [tacalcitol] (10 µM), 120% (inactive).
For the compound `CNCCc1cnc[nH]1` [N-alpha-methylhistamine-dihydrochloride] (10 µM), the SARS-CoV-2 infection rate was 110% (inactive).
Consider `C[C@H](NCc1ccc(OCc2cccc(F)c2)cc1)C(N)=O` [safinamide] (10 µM), for which the SARS-CoV-2 infection rate was 115% (inactive).
Next, `COc1ccccc1N1CCN(CCN(C(=O)C2CCCCC2)c2ccccn2)CC1` (10 µM): 118% (inactive).
In the case of `C[C@@H]1C[C@H]2[C@@H]3CCC4=CC(=O)C=C[C@]4(C)[C@@]3(F)[C@@H](O)C[C@]2(C)[C@@]1(O)C(=O)COP(=O)(O)O` (10 µM) it was 99% (inactive).
Regarding `N#C/C(=C\c1cccn1S(=O)(=O)c1cccc([N+](=O)[O-])c1)S(=O)(=O)c1ccc(F)cc1` (10 µM), the SARS-CoV-2 infection rate was 109% (inactive).
In the case of `N#Cc1ncccn1` [2-cyanopyrimidine] (10 µM), the SARS-CoV-2 infection rate is 108% (inactive).
Next, `CN(C)C[C@H](O)Cn1c2ccc(Br)cc2c2cc(Br)ccc21` (racemic) [wiskostatin] (0.833333 µM): 110% (inactive); `CCn1c(=O)c(-c2cc[nH]n2)cc2c(C)nc(N)nc21` [voxtalisib] (0.833333 µM): 109% (inactive); `Cc1cccc(C)c1NC(=O)CN1CCCC1=O` [nefiracetam] (10 µM): 113% (inactive).
In the case of `Cc1cc(C)nc(NS(=O)(=O)c2ccc(NC(=S)NC(=O)COc3ccc(Br)cc3Cl)cc2)n1` (10 µM) it was 108% (inactive).
Next, `NC(=O)CCCCn1ccc(/N=C(\N)NCC(F)(F)F)n1` (10 µM): 100% (inactive); `N#Cc1cc2c(OCC(O)CN3CCN(C(c4ccccc4)c4ccccc4)CC3)cccc2[nH]1` (configuration not stated) (0.833333 µM): 75% (inactive); `CC(C)(C)C(=O)OCOC(=O)[C@@H]1N2C(=O)[C@@H](/N=C/N3CCCCCC3)[C@H]2SC1(C)C` [pivmecillinam] (10 µM): 99% (inactive).
In the case of `CC(Cc1ccccc1)NCCC(c1ccccc1)c1ccccc1` (configuration not stated) [prenylamine] (10 µM), the SARS-CoV-2 infection rate is 19.5% (active).
`CC(C)[C@H](O)C(=O)N[C@@H](C)C(=O)N[C@@H]1C(=O)N(C)CCc2ccccc21` [semagacestat] (10 µM): the SARS-CoV-2 infection rate is 120% (inactive).
On to `CC(C)(F)C[C@H](N[C@@H](c1ccc(-c2ccc(S(C)(=O)=O)cc2)cc1)C(F)(F)F)C(=O)NC1(C#N)CC1` [odanacatib] (10 µM), for which the SARS-CoV-2 infection rate was 96.5% (inactive).
In the case of `C(#CCN1CCCC1)CN1CCCC1` [tremorine] (10 µM) it was 96% (inactive).
Regarding `O=C(Nc1cc(C(F)(F)F)cc(C(F)(F)F)c1)c1cc(Cl)ccc1O` [IKK-2-inhibitor-V] (10 µM), the SARS-CoV-2 infection rate was 104% (inactive).
In the case of `Cc1ccccc1N1CCN(CCc2nnc3n2CCCC3)CC1` [dapiprazole] (10 µM) it was 87.5% (inactive); in that of `C1Cc2[nH]nc(-c3nn[nH]n3)c2C1` (10 µM), 109% (inactive).
Take `CC1(C)CCC(C)(C)c2cc(Cn3cccn3)c(/C=C/c3ccc(C(=O)O)cc3)cc21` [palovarotene] (10 µM): the SARS-CoV-2 infection rate was 108% (inactive).
Next, `Cn1cc(-c2ccc3c(c2)CCN3C(=O)Cc2cccc(C(F)(F)F)c2)c2c(N)ncnc21` (0.833333 µM): 92% (inactive); `CCOC(=O)CSCCC1NC(C(=O)O)CS1` (configuration not stated) [letosteine] (10 µM): 117% (inactive); `CC(C)(Sc1ccncc1-c1ccc(C#N)c2ccccc12)C(=O)O` [verinurad] (10 µM): 98% (inactive).
In the case of `O=c1cc(N2CCOCC2)oc2c1ccc1ccccc12` (10 µM) it was 110% (inactive).
In the case of `CN(C)CCCSC(=N)N` [dimaprit] (10 µM) it was 94.5% (inactive); in that of `Nc1ncnc2c1ncn2[C@@H]1O[C@H](C[C@@H](N)CC[C@H](N)C(=O)O)[C@@H](O)[C@H]1O` [sinefungin] (10 µM), 109% (inactive).
